NPC1 promoter act: qHTS Assay for NPC1 Promoter Activators; Potency, µM (top dose mostly 9.22 µM), without a hit: at the top dose activation, usual class: activators; Huh7 NPC1 promoter luciferase reporter, 24 h; 2.4% of 320,000 active; also: % of control where 0% means no effect; nearly all actives have a fitted effect of over 60% in size
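Compounds in DMSO were transferred onto Huh7 NPC1-luciferase reporter cells pre-incubated 2 h; after 24 h at 37 °C, Amplite reagent was dispensed and luminescence recorded 10 min later.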
Rab9 prom act: qHTS Assay for Rab9 Promoter Activators. 2.8% of 320,000 active. Potency, µM (doses to about 9.22 µM), for the others: at the highest dose activation, negative = inhibition, hits mostly activators. Huh7 Rab9 promoter-luciferase reporter, luminescence, 24 h; also: % of control where 0% means no effect; nearly all actives have a fitted effect of over 60% in size
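Cells were plated at 1500 per well in reduced-serum medium with 10% FBS and left 2 h. Compound in DMSO was then added for 24 h at 37 °C. Reporter signal was read by luminescence after 10 min with luciferase detection reagent.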
ELG1 genotox: qHTS screen for small molecules that induce genotoxicity in human embryonic kidney (HEK293T) cells expressing luciferase-tagged ELG1. HEK293T ELG1-luciferase reporter, luminescence, 16 h. 1.3% of 330,000 active. Potency, µM (top dose mostly 46 µM), inactives show at the highest dose activity change, positive = activation, hits mostly activators. AID 504466, 2011; also: % of control where 0% means no effect; nearly all actives have a fitted effect of over 60% in size
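DMSO vehicle served as control against compound-treated ELG1-luciferase HEK293T cells; exposure lasted 16 hr at 37 °C and 5% CO2, followed by ONE-Glo luminescence detection after 30 min.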
SMN2 splice enh: qHTS Assay for Enhancers of SMN2 Splice Variant Expression; AID 1458, 2008; HEK293 SMN2-luciferase splicing reporter, luminescence, 30-36 h; 2.8% of 210,000 active; Potency, µM (highest dose often 46.1 µM), for inactives: at the top dose activity change, positive = activation, usual class: activators; also: % of control where 0% means no effect; nearly all actives have a fitted effect of over 55% in size
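qHTS luciferase splicing reporter: luminescence rises when SMN2 exon 7 is included in transfected HEK293 cells. Compound exposure lasted 30-36 h at 37C, with 4.5 mM final sodium butyrate as control, followed by a ONE-Glo read.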
FLuc modulator: qHTS profiling assay for firefly luciferase inhibitor/activator using purifed enzyme and Km concentrations of substrates (counterscreen for miR-21 project); Luciferin 4-monooxygenase (Photinus pyralis), P08659; purified FLuc, Km substrates, luminescence inhibition; Potency, µM (titrated, usually from 57.5 µM), for inactives: at the top dose activity change, negative = inhibition, usual class: inhibitors; 6.9% of 360,000 active; AID 588342, 2011;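 also: plate controls were vehicle for no effect and reference inhibitor for full effect; nearly all actives have a fitted effect of over 55% in size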
Target sequence (P08659 whole entry, looked up): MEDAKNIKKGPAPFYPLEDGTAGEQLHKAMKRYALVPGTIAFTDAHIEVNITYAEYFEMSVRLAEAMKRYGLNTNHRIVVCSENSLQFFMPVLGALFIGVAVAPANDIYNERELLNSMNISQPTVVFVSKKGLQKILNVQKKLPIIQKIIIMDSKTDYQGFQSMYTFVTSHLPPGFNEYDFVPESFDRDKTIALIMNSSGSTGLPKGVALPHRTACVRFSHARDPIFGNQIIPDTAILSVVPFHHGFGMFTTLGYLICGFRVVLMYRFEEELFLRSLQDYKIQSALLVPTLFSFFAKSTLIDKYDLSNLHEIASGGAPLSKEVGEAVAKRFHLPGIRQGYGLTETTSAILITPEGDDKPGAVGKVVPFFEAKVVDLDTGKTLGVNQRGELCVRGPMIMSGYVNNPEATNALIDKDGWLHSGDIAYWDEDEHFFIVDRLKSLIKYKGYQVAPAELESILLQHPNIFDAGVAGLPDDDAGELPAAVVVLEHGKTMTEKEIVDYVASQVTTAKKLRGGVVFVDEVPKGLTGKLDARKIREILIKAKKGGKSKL
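Purified P. pyralis luciferase (10nM final) with 10uM D-luciferin and 10uM ATP (Km levels) in 50mM Tris acetate pH 7.5, 10mM Mg acetate, 0.01% Tween-20, 0.05% BSA; qHTS 6-point titration, ~60 µM downward; luminescence read.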
KinaseGlo FLuc: Counterscreen for Luciferase (Kinase-Glo TM) Inhibition. Kinase-Glo luciferase, ATP luminescence, 8 min. Potency, µM (highest dose often 38.3 µM), without a hit: top-dose activity change, negative = inhibition, hits mostly inhibitors. 0.28% of 200,000 active. AID 1379, 2008; also: % is scaled to controls: 0 for no effect and ±100 for the full control effect; nearly all actives have a fitted effect of over 60% in size
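Recombinant Kinase-Glo luciferase, 10 uM ATP (linear range), luciferin; imidazole pH 7.2 / KCl / MgCl2 / Tween / BSA buffer; 8 min RT; luminescence.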
The depositor's hits bear a star; ? = inconclusive; · = no result shown; ! = not confirmed by another sample; [ ] = remark or other dose. Compounds with a hit are over-represented: about 7.4% of the library has one in this group of screens. Calls follow the shape of the dose curve; as a rule, active = well fitted curve in the direction sought with a large enough effect; inconclusive = small, poorly fitted or top-dose-only effect, or another doubt; inactive = no such curve, though single readings can be large; an effect the other way counts as inactive or inconclusive. Potency is read from the fitted curve at half-maximal effect.

SMILES	NPC1 promoter act	Rab9 prom act	ELG1 genotox	SMN2 splice enh	FLuc modulator	KinaseGlo FLuc
O=C1/C(=C\c2ccco2)CCC/C1=C\c1ccco1	3.98µM*	3.16µM*	14.6µM*	17.8µM*	4.78µM*	-14.6%
CCc1c(C)sc(NC(=O)c2ccco2)c1C#N	?	3.55µM*	?	·	16.9µM*	·
Cc1ccc(C)c(NCC(=O)c2ccc(Cl)cc2)c1	-1.1%	-3.5%	-5.6%	·	-1.2%	·
CN1CCN(c2ccc(NC(=O)c3ccc(-c4ccccc4F)o3)cc2)CC1	3.16µM*	1µM*	?	·	2.69µM*	·
O=C(Oc1ccc(Cl)cc1)c1cc(-c2ccc3c(c2)OCCO3)on1	·	·	·	·	6.01µM*	·
CCOc1ccc2nc(/N=C/c3c(C)[nH]n(-c4ccccc4)c3=O)sc2c1	?	?	?	22.4µM*	6.75µM*	?
CCOC(=O)c1cc(-c2ccccc2)n(CCCC(=O)Nc2ccc(C)c(Cl)c2)c1C	·	·	·	·	-1.7%	·
COc1cc(C(=O)/C=C/c2cccnc2)ccc1O	-3.7%	5.9%	-39.5%	·	19µM*	·
CCOc1ccccc1CNC(=O)CSc1n[nH]c(-c2ccccc2Cl)n1	·	·	·	·	-19.5%	·
Cc1ccc2oc(-c3cc(NC(=O)c4ncn[nH]4)ccc3O)nc2c1	-3.4%	2.1%	-0.3%	·	2.69µM*	·
CCOc1ccc2nc(NC(=S)NCc3ccccc3)sc2c1	9.1%	12.3%	14.4%	-7.6%	-12.5%	-3.1%
CCS(=O)(=O)c1cccc(C(=O)Nc2ccc(-c3nc4ccccc4s3)c(O)c2)c1	·	·	·	·	5.5%	·
Cc1cc(C(=O)COC(=O)C2=NNC(=O)CC2)c(C)n1-c1ccccc1	-3.6%	4.4%	4.4%	-4.4%	1.9µM*	14.2%
CCOc1cc(/C=N/Nc2cccc(C(=O)O)c2)ccc1OC(=O)c1ccccc1	0.0891µM*	0.1µM*	?	1µM*	16.9µM*	-0.8%
COc1ccc(C(=O)NCC(=O)OCc2ccc(F)cc2Cl)cc1OC	0.7%	-2.0%	0.9%	8.2%	-13.6%	2.0%
COc1ccc2nc(N(Cc3ccccc3)C(=O)CCNC(C)=O)sc2c1	?	?	?	·	19µM*	·
Cc1ccc(O)c(N=Cc2cc(Cc3ccccc3)cc([N+](=O)[O-])c2O)c1	-4.4%	-2.0%	-6.6%	0.7%	?	-1.5%
CCOC(=O)c1sc(-c2ccccc2)nc1C	-6.5%	16.8%	?	8.8%	13.5µM*	-6.0%
COc1ccc(-c2nc(Cn3c(SCc4ccccc4F)nc4cccnc43)c(C)o2)cc1	·	·	·	·	13.5µM*	·
COc1ccc(-n2cc3c(c2-c2cccc(Br)c2)c(=O)n(C)c(=O)n3C)cc1OC	·	·	·	·	0.1%	·
O=C(Oc1cccc(-c2cnc3ccccc3n2)c1)c1ccco1	?	3.16µM*	?	12.6µM*	23.9µM*	-1.1%
COc1cccc2c1cc1c(=O)n(CC(=O)N3CCN(c4cccc(C(F)(F)F)c4)CC3)nc(C)n12	·	·	·	-0.1%	-4.6%	·
CCOC(=O)Cc1csc(NC(=O)c2ccc(Cl)s2)n1	-11.0%	1.2%	13.2%	·	?	·
Cn1c(=O)c2c(ncn2CC(=O)N/N=C/c2ccc(Br)s2)n(C)c1=O	-4.8%	-4.7%	-2.9%	2.3%	0.2%	1.8%
CCOC(=O)c1cnn(-c2cc(C)nc3c(-c4ccccc4)c(C)nn23)c1N	1.2%	2.7%	-3.3%	12.2%	-2.5%	3.6%
SMILES	NPC1 promoter act	Rab9 prom act	ELG1 genotox	SMN2 splice enh	FLuc modulator	KinaseGlo FLuc
COc1cccc(-c2nnc(-c3ccc(C)o3)o2)c1	1.12µM*	0.708µM*	?	2.82µM*	1.69µM*	-15.1%
O=C(NCCc1nc(-c2ccccc2)cs1)c1ccc(Br)cc1	-6.1%	-5.5%	-0.2%	-5.2%[1.84 µM]	15.1µM*	-1.9%
O=C(NC1CCCCC1)c1ccc(N2CCCC2=O)cc1	?	28.5%	?	?	?	-5.7%
CCc1ccccc1NC(=O)Cn1ccn(-c2cc(C)cc(C)c2)c(=O)c1=O	·	·	·	·	-12.8%	·
O=C(Nc1ccc(Br)cc1)c1cc2ccccn2n1	0.562µM*	0.316µM*	?	·	0.953µM*	·
Cc1ccc(NNc2c(C)nc3ccccc3nc2=O)cc1	20.8%	17.8%	14.2%	9.3%	-7.0%	-0.6%
O=C(Oc1ccc(-c2cnc3ccccc3n2)cc1)c1cccc([N+](=O)[O-])c1	?	?	7.31µM*	31.6µM*	?	-3.9%
CCOc1cc(/C=C2\SC(=S)N(Nc3ccccc3)C2=O)ccc1O	?	4.9%	?	-8.8%	6.75µM*	-9.4%
NC(=O)C1CCN(C(=S)c2ccc(-c3ccc(Br)cc3)o2)CC1	?	?	10.3µM*!	8.91µM*	?	-0.4%
Cc1cc(C(=O)CSc2nnc3ccccn23)c(C)n1-c1ccccc1	?	?	?	-47.1%	0.19µM*	-14.4%
Cc1nn(CC(=O)NCc2ccccc2Br)c(=O)c2cc3occc3n12	·	·	·	3.8%	1.5%	·
COc1cc(NC(=S)Nc2ccc3c(c2)OCCO3)cc(OC)c1OC	4.9%	14.3%	10.7%	·	-18.9%	·
CNC[C@@H]1Oc2ccc(NS(=O)(=O)c3ccc(Cl)cc3)cc2C(=O)N([C@H](C)CO)C[C@@H]1C	·	·	0.4%	·	·	·
COc1ccc(CNC(=O)CCc2c(C)c3cc4c(C)coc4c(C)c3oc2=O)cc1OC	·	·	·	-1.0%	-6.3%	·
O=C(COC(=O)c1cccc(C(=O)OCC(=O)c2ccc(Br)cc2)n1)c1ccc(Br)cc1	4.9%	4.4%	-0.1%	-14.7%	?	-1.7%
Cc1cccn2cc(-c3ccc(S(=O)(=O)N4CCCCC4)cc3)nc12	-0.4%	-0.1%	-3.6%	·	-0.4%	-1.9%
Cc1ccn2c(Nc3ccc4c(c3)OCO4)c(-c3ccc(C)o3)nc2c1	·	·	·	0.9%	23.9µM*	·
COc1cccc(OC)c1NC(=O)CN1CCC(NC(=O)c2cccc(F)c2)CC1	-1.1%	-0.5%	2.0%	4.1%	5.5%	-2.6%
Cc1cc(Br)cc2c1N(Cc1ccccc1OC(C)C)C(=O)C2=O	·	·	·	0.2%	?	·
CC(=O)N(C(C)=O)S(=O)(=O)c1ccc(N=NN2CCCCC2)cc1	-0.9%	1.4%	1.5%	0.5%	-0.9%	-2.1%
Cc1cc(C(=O)CSc2nc3ccccc3o2)c(C)n1C1CC1	2.24µM*	2.24µM*	18.4µM*	11.2µM*	13.5µM*	-2.0%

Assay outcomes: PubChem BioAssay, National Center for Advancing Translational Sciences (NCATS)
